# Test results reported in ChEMBL document CHEMBL1157539, “Thousands of chemical starting points for antimalarial lead identification” (Nature, 2010).
# System: HepG2
# Test: GSK_TCMDC: Percent inhibition of human HepG2 cell line. Test compounds present at 10uM.
# Format: functional
row,Compound,Inhibition [%]
1,O=c1cc(NCCCNC(c2ccccc2)c2ccc(Cl)c(Cl)c2)[nH]c2ccccc12 (centres undefined),13
2,CC(C)c1ccc2[nH]c(C(=O)NC3CCC(N4CCCc5ccc(C#N)cc5C4)CC3)cc2c1 (centres undefined),48
3,Br.CCCCCCCCc1c(C)nc(C)c(Br)c1O,0
4,CCOc1cc(C(=O)NCCN(C(C)C)C(C)C)ccc1-c1nc2cc(Cl)ccc2[nH]1,4
5,O=C(Cn1c(CCc2cccc(F)c2F)nc(=O)c2ccccc21)N(CCCN1CCCCC1)Cc1ccc(-c2ccc(C(F)(F)F)cc2)cc1.O=C(O)C(O)C(O)C(=O)O,100
6,CC(C)[C@H](NC(=O)c1c(CN2CCC(N3CCCCC3)CC2)c(-c2ccccc2)nc2cc(O)ccc12)c1ccccc1,10
7,CN(C)Cc1ccc2cc(NC(=O)c3ccc(-c4ccc(Cl)cc4)cc3)ccc2c1,21
8,Cc1onc(-c2c(F)cccc2Cl)c1C(=O)Nc1ccccc1I,0
9,CCOc1ccc(C(C)NC(=O)c2ccc(OC)c(Br)c2)cc1OCC (centres undefined),9
10,Cc1ccnc(NC(=O)c2cc(-c3cccc([N+](=O)[O-])c3)nc3onc(C)c23)c1,5
11,Cl.NC[C@H](CC1CCCCC1)NC(=O)c1ccc(-c2ccnc3[nH]ccc23)s1,39
12,FC(F)(F)c1cccc(-c2cc(NCCCn3ccnc3)nc(-c3ccncc3)n2)c1,50
13,COc1cccc(C2=CC(c3ccccc3)n3ncc(C(=O)Nc4ccc(Cl)cc4)c3N2)c1 (centres undefined),7
14,CCN1CCN(C(=O)NC(C(=O)N(C)Cc2ccc(-c3ccc(C(F)(F)F)cc3)cc2)c2cccs2)C(=O)C1=O (centres undefined),0
15,O=C(NCCCN1CCC(N2CCCCC2)CC1)c1ccc2nc(N3CCCCC3)sc2c1,11
16,COc1ccc(-c2nonc2NC(=O)c2cccc(Cl)c2)cc1OC,41
17,COc1ccc(CN2CCC2=O)c(OC)c1,0
18,CC1CC(NCCCNc2cc(=O)c3ccccc3[nH]2)c2c1cc(Cl)c(Cl)c2Cl (centres undefined),1
19,N=C(/N=C(/NCCCCCCN/C(=N/C(=N)NCc1ccc(Cl)c(Cl)c1)N1CCCCC1)N1CCCCC1)NCc1ccc(Cl)c(Cl)c1,6
20,CCN(CCCN1CCCCC1)c1cc(C)nc(Nc2ccc(C)cc2C)n1.O=C(O)C(F)(F)F,33

row,Compound,Inhibition [%]
1,Cl.c1ccc2c(NCCCCCCCCCNc3ccnc4ccccc34)ccnc2c1,57
2,CN(C)c1ccc(-c2csc(C(=O)NC3CCCCN(Cc4ccc(C(C)(C)C)cc4)C3)c2)cc1.O=C(O)C(F)(F)F (centres undefined),17
3,CCCCCCCc1ccc(-c2c(C)[nH]c(C)c(Cl)c2=O)cn1,0
4,CCc1ccc(-n2c(=O)c3cccnc3n2CC(=O)NC2CCCC2)cc1,0
5,Clc1ccc2c(N3CCCNCC3)ccnc2c1,11
6,CN1CCN(Cc2c(O)ccc3c(=O)c(Oc4ccc(C(C)(C)C)cc4)c(C(F)(F)F)oc23)CC1,0
7,CCOc1ccc2c(=NN=Cc3cccc(OC)c3OC)cc(C)[nH]c2c1,4
8,COc1ccccc1C1CC(c2ccc(C)cc2)=NN1C(=O)c1ccccc1 (centres undefined),37
9,CCCC(CNCc1cccc(SC(F)(F)F)c1)CNc1cc(=O)c2ccccc2[nH]1 (centres undefined),5
10,O=C(C=Cc1ccc(-c2nc3ccccc3[nH]2)cc1)NC1CCN(Cc2ccccc2)CC1,15
11,COc1cc(C(=O)NCCCN2CCN(c3cc(Cl)ccc3OC)CC2)ccc1-c1nc2cc(Cl)c(Cl)cc2[nH]1,12
12,CN(Cc1ccccc1)C1CCN(c2cc(NC(=O)c3cccc(F)c3)ccn2)CC1.O=C(O)C(F)(F)F,2
13,CNC(=O)c1cc(S(=O)(=O)Nc2ccc(OC)cc2)cs1,11
14,Nc1nc(N)c2c(n1)CCC(c1ccccc1)C2 (centres undefined),55
15,Fc1ccc2[nH]c(-c3ccc(-c4ccc(CNCCN5CCNCC5)cc4)cc3)nc2c1.O=C(O)C(F)(F)F,94
16,CCNc1cc(C(=O)N[C@@H](Cc2cc(F)cc(F)c2)[C@H](O)CNCc2cccc(C(F)(F)F)c2)cc(N2CCCCS2(=O)=O)c1.Cl,1
17,CC12CCC(CN(CC(O)Cn3c4ccccc4c4cc(I)ccc43)C1)C2(C)C.Cl (centres undefined),0
18,CCCCNCc1ccc(-c2nc(CN(C(=O)Nc3cc([N+](=O)[O-])ccc3F)C3Cc4ccccc4C3)cs2)cc1.O=C(O)C(F)(F)F,15
19,CCOC(=O)c1c(NC(=O)c2ccccc2)sc2c(O)c(CN(CC)CC)ccc12.Cl,9
